According to PubChem BioAssay (NCI):
The panel holds about 83,000 compounds, 20% with a hit somewhere; the sample as a whole holds those more often.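 Values shown are percent growth following 48 h exposure of cells in 96-well plates to a single concentration of compound; below 10 was considered active.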 Values without a mark were called inactive. The source made the active and inactive calls.

What was measured:
Test in all cases: NCI-60 one-dose screen, 48 h (100 = growth as untreated, 0 = no growth, -100 = all killed)
Conditions in all cases: 10 µM unless noted
NCI-H23 lung = tested on: NCI-H23 lung
NCI-H226 lung = tested on: NCI-H226 lung
NCI-H322M lung = tested on: NCI-H322M lung
HOP-62 NSCLC = tested on: HOP-62 NSCLC
NCI-H460 lung = tested on: NCI-H460 lung
HOP-92 NSCLC = tested on: HOP-92 NSCLC
NCI-H522 lung = tested on: NCI-H522 lung
A549/ATCC NSCLC = tested on: A549/ATCC NSCLC
786-0 renal = tested on: 786-0 renal
COLO 205 colon = tested on: COLO 205 colon
DU-145 prostate = tested on: DU-145 prostate
K-562 leukemia = tested on: K-562 leukemia
MALME-3M melanoma = tested on: MALME-3M melanoma
MDA-MB-231 breast = tested on: MDA-MB-231 breast
RXF 393 renal = tested on: RXF 393 renal
SF-268 CNS = tested on: SF-268 CNS
SF-295 CNS = tested on: SF-295 CNS
SF-539 CNS = tested on: SF-539 CNS
UACC-257 melanoma = tested on: UACC-257 melanoma
M14 melanoma = tested on: M14 melanoma

Row | SMILES | growth (NCI-H23 lung) | growth (NCI-H226 lung) | growth (NCI-H322M lung) | growth (HOP-62 NSCLC) | growth (NCI-H460 lung) | growth (HOP-92 NSCLC) | growth (NCI-H522 lung) | growth (A549/ATCC NSCLC) | growth (786-0 renal) | growth (COLO 205 colon) | growth (DU-145 prostate) | growth (K-562 leukemia) | growth (MALME-3M melanoma) | growth (MDA-MB-231 breast) | growth (RXF 393 renal) | growth (SF-268 CNS) | growth (SF-295 CNS) | growth (SF-539 CNS) | growth (UACC-257 melanoma) | growth (M14 melanoma)
1 | COc1ccc(/C=N/C2=C(C#N)C(c3ccc(N(C)C)cc3)c3ccc4ccccc4c3O2)cc1 (stereo not given) | 79.2% | 44.6% | 89.1% | 57.4% | 40.7% | 65.4% | 26.1% | 64.9% | 83.1% | 101% | 81.5% | 14.7% | 72% | 52.5% | 67.2% | 63.1% | 39.1% | 51.8% | 79.3% | 44%
2 | Nc1ccn(-c2ccc(Br)cc2)c(=O)n1 | 88.8% | 128% | 120% | 102% | 105% | 74.6% | 88.5% | 107% | 102% | 198% | 101% | 76.2% | 124% | 104% | 137% | 109% | 79.3% | 94.1% | 127% | 104%
3 | Cn1c(=O)[nH]c(=O)c2nc(CCC(=O)NCCC(=O)O)c(=O)[nH]c21 | 97.5% | 88.3% | 100% | 105% | 103% | 98.2% | 96.5% | 103% | 109% | 109% | 113% | 104% | 98.9% | 110% | 112% | 98.2% | 102% | 95.7% | 101% | 111%
4 | O=C(Nc1ccccc1Cl)c1ccc(NC2=C(Cl)C(=O)N(C3CCCCC3)C2=O)cc1 | -24.1% [30 µM] (active) | 97.1% [30 µM] | 16.2% [30 µM] | 88.4% [30 µM] | 32.8% [30 µM] | -16.8% [30 µM] (active) | 70.3% [30 µM] | 94% [30 µM] | 69.9% [30 µM] | 66.6% [30 µM] | 28.8% [30 µM] | 25.3% [30 µM] | 80.6% [30 µM] | 85.4% [30 µM] | -12.1% [30 µM] (active) | 60.5% [30 µM] | 21.6% [30 µM] | 82% [30 µM] | 54.9% [30 µM] | 92.6% [30 µM]
5 | O=C1c2cc3c(cc2-c2c1c1ccc(F)cc1c(=O)n2C[C@H](O)[C@H](O)[C@H](O)CO)OCO3 | -49.4% (active) | -34.7% (active) | 8.49% (active) | -23.1% (active) | 1% (active) | -7.34% (active) | -24.6% (active) | -45.1% (active) | 0.283% (active) | -30.9% (active) | -1.68% (active) | 5.32% (active) | -48.9% (active) | -1.24% (active) | -57.2% (active) | 1.96% (active) | -23.6% (active) | -41.1% (active) | -43.4% (active) | -20.4% (active)
6 | CC[C@@H](C(=O)[C@@H](C)[C@@H](O)[C@H](C)[C@@H]1O[C@@H]([C@@H](CC)C(=O)O)CC[C@@H]1C)[C@H]1OC2(C=C[C@@H](O)[C@]3(CC[C@@](C)([C@H]4CC[C@](O)(CC)[C@H](C)O4)O3)O2)[C@H](C)C[C@@H]1C (stereo not given in full) | 4.65% (active) | 14.1% | 24.2% | 39.3% | 10% | -14.8% (active) | -54.6% (active) | 11.9% | 3.62% (active) | 17.1% | 45.8% | -33.8% (active) | -90.7% (active) | -39% (active) | -32.6% (active) | 27.4% | 1.38% (active) | -28.1% (active) | 7.26% (active) | -86.7% (active)
7 | c1ccc(CCNc2ncnc3[nH]ncc23)cc1 | 94.4% | 89.4% | 112% | 89.7% | 117% | 55.4% | 85.5% | 92.4% | 96.4% | 114% | 109% | 94.6% | 114% | 93.2% | 93.2% | 109% | 102% | 116% | 96.5% | 104%
8 | O=c1nc2oc3ccc4ccccc4c3cc-2s1 | 45.5% | 37.5% | 35% | 23% | 11.1% | 14.2% | -3.74% (active) | 35.1% | 23% | 30.4% | 19% | 11.9% | 45.2% | 42.7% | -18.5% (active) | 40.8% | 9.97% (active) | -25.1% (active) | 51.6% | -33.4% (active)
9 | CC[C@]1(O)C[C@@H]2CN(CCc3c([nH]c4ccccc34)[C@@](C(=O)OC)(c3cc4c(cc3OC)N(C)[C@H]3[C@@](O)(C(N)=O)[C@H](O)[C@]5(CC)[C@@H]6C[C@@H]6CN6CC[C@]43[C@@H]65)C2)C1 | 32.7% | 44.2% | 55.4% | 24.1% | 8.06% (active) | 19.3% | -32.3% (active) | 12.7% | 18% | -44.3% (active) | 4.49% (active) | 11.8% | 85.5% | 2.3% (active) | 60.4% | 30.8% | 15.8% | 7.92% (active) | 53.6% | 1.22% (active)
10 | O=C1c2cc3c(cc2-c2c1c1ccc(Cl)cc1c(=O)n2CCCN1CCOCC1)OCO3 | 47.9% | 24.9% | 89.6% | 26.2% | 18.1% | 80.4% | 53.5% | 48.7% | 34.2% | 54.8% | 26.9% | 44.5% | 85.2% | 111% | 92.7% | 43.6% | 27.9% | 22.7% | 91.8% | 25.3%
11 | CCc1nnc(CNc2ccc(Cl)cc2)o1 | 105% | 93.2% | 92% | 111% | 100% | 102% | 89.9% | 94.4% | 97.4% | 106% | 108% | 86.3% | 95.6% | 94.4% | 113% | 96.4% | 102% | 97% | 103% | 95.1%
12 | COc1ccc(-c2nc3ccc(-c4nc5ccc(N6CCN(C)CC6)cc5[nH]4)cc3[nH]2)cc1OC | 62.7% | 54.6% | 96.5% | 76.9% | 103% | 89.8% | 13.7% | 96.1% | 79.1% | 25.5% | 77.6% | 40.5% | 0.551% (active) | 82.9% | 96.6% | 50.6% | 66.6% | 70.5% | 25.2% | 18.3%
13 | C=C1C(=O)O[C@H]2[C@H]1CC/C(COC(=O)c1cc3cc(OC)ccc3[nH]1)=C\CC[C@@]1(C)O[C@@H]21 | -72.6% (active) | -68.3% (active) | -50.8% (active) | -68.9% (active) | -37% (active) | -62.7% (active) | -91.4% (active) | -73.9% (active) | -87.6% (active) | -71.3% (active) | -94.4% (active) | 0.302% (active) | -85.3% (active) | -71.6% (active) | -95.1% (active) | -82.8% (active) | 47.5% | -93.4% (active) | -89.6% (active) | -52.9% (active)
14 | CCCc1cc(=O)n2c(C(=O)Nc3ccc(F)cc3)c(C(=O)Nc3ccc(F)cc3)sc2n1 | 81.9% [30 µM] | 69.5% [30 µM] | 54.8% [30 µM] | 27.8% [30 µM] | 52% [30 µM] | -36.3% [30 µM] (active) | 62.7% [30 µM] | 34.1% [30 µM] | 17.6% [30 µM] | 71.4% [30 µM] | 82.1% [30 µM] | 75.1% [30 µM] | 38.5% [30 µM] | 44.2% [30 µM] | 10.4% [30 µM] | 18.1% [30 µM] | 73% [30 µM] | 63.2% [30 µM] | 67.2% [30 µM] | 70.9% [30 µM]
15 | N#Cc1c(-c2ccc(Cl)cc2)nc(N/N=C/c2cccc(Br)c2)nc1N1CCOCC1 | 98.3% | 92.3% | 90.6% | 90.9% | 87% | 71.2% | 91.1% | 80.4% | 61.8% | 44% | 59.3% | 12.6% | 133% | 103% | 56.2% | 89.2% | 91.5% | 78.8% | 71.6% | 62.4%
